Bioassay records from PubChem BioAssay.
Rows were chosen to be rich in hits. Some 1% of all compounds tested hit in one or more screens of this group.
HUVEC tox TNFa: HUVEC cytotoxicity counter-screen, TNF alpha stimulated; HUVEC TNFalpha-stimulated, Hoechst cell count, imaging; cell count reduction, % at 2 µM; 93,000 tested, 0.17% active; AID 848;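 active = cell count reduction exceeding the screen mean by over 5 SD, scaled to untreated wells per plate, cut at about 78% in these data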;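 also: cells counted after 24 h of TNF alpha exposure following the 1 h pretreatment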
E-sel TNF inh: blocks E-selectin expression induced by TNF alpha; 120,000 tested, 0.71% active; HUVEC TNFa-induced E-selectin immunofluorescence, high content; inhibition, % at 2 µM; AID 1246;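 active = inhibition above the batch mean plus 3 SD, and confirmed as a hit on visual image review, cut at about 43% in these data; inconclusive = passes the inhibition cutoff but fails visual image review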;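 also: 0% = TNF-stimulated DMSO wells and 100% = unstimulated control wells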
VCAM1 TNFa inh: reduces TNF alpha induced VCAM1 expression in HUVEC | HUVEC TNFa-induced VCAM-1 immunofluorescence, high-content imaging | inhibition, % at 2 µM | 95,000 tested, 0.48% active | AID 802;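 active = inhibition above the batch mean plus 3 SD, with images confirmed as a hit by eye, cut at about 37% in these data; inconclusive = inhibition above that limit but hit not confirmed in images; inactive = inhibition not above that limit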;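 also: 0% = TNF-stimulated DMSO wells and 100% = unstimulated control wells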
F-actin modifier: cytoskeleton assembly modification. HUVEC TNFa F-actin phalloidin imaging, high content. inhibition, % at 2 µM. 91,000 tested, 0.18% active. AID 836;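 active = inhibition above the batch mean plus 3 SD and confirmed as a hit by visual image inspection, cut at about 30% in these data, passing the limit was not always enough; inconclusive = above the inhibition threshold but rejected on visual inspection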
The depositor's hits bear a star; ? = inconclusive; . = no result shown.

SMILES | HUVEC tox TNFa | E-sel TNF inh | VCAM1 TNFa inh | F-actin modifier
CCn1c(=O)c2c(n3cnnc13)-c1ccccc1CC21CCCCC1 | -28 | -3 | -6 | 41*
COC(=O)c1ccc(-c2nc3cc(Cl)c(N)cc3s2)cc1 | 6 | -43 | -12 | 27
CCn1cc(C(=O)O)c(=O)c2cc(F)c(N3CCN(C(=S)NC(=O)c4ccc(Br)cc4)CC3)cc21 | . | 74* | . | .
O=C(/C=C/c1ccccc1)Nc1ncn[nH]1 | -8 | 60* | 31 | 10
Cn1c(=O)oc2cc(S(=O)(=O)N3CCCC(C(=O)Nc4nccs4)C3)ccc21 (configuration not stated) | -18 | 17 | 19 | 5
O=C(Nc1nnc(-c2ccco2)s1)C1CC1 | -7 | 95* | 3 | 12
O=C(NC1CCCCC1)N(CCN1CCOCC1)Cc1cc2cc3c(cc2[nH]c1=O)OCCO3 | -45 | . | 1 | 33*
Cc1cc(C)cc(OC(=O)CS(=O)c2ccc(C(F)(F)F)cc2[N+](=O)[O-])c1 (configuration not stated) | -21 | 28 | 18 | -1
COc1ccc(C(=O)/C=C/Nc2ccc([N+](=O)[O-])cc2C)c(OC)c1 | 3 | 100* | -18 | 3
Cc1cc(NCCN2CCCCC2)n2c(nc3ccccc32)c1C#N | 40 | 100* | 19 | 31
COc1ccc(OC)c(NC(=O)c2cccc(C)c2[N+](=O)[O-])c1 | . | -11 | . | .
CCOc1cc(/C=N\Nc2ccc([N+](=O)[O-])cc2)ccc1OCC(=O)Nc1ccc(C)c(C)c1 | 13 | -5 | -4 | -9
N/C(=N\OC(=O)Cc1ccccc1)c1ccccn1 | 12 | -1 | 10 | 8
Cc1ccc(N(CN2CCCC2=O)C(=O)c2ccc(OC(C)C)cc2)cc1 | 79* | 2 | 62 | -10
CCOC(=O)c1ccc(-n2c(=S)sc3c(=O)[nH]c(C)nc32)cc1 | -8 | -16 | 87* | 12
CC(=O)Nc1ccc(S(=O)(=O)Nc2nc(C)cc(-n3nc(C)cc3C)n2)cc1 | . | -5 | . | .
CC(/C=N/NC(=O)c1cc(-c2ccncc2)nc2ccccc12)=C\c1ccco1 | 65 | 41 | 87* | -14
O=C1CC(c2ccccc2)CC2=C1CN(C1CCCCC1)CN2 (configuration not stated) | -12 | 70* | -6 | 2
CCN(CC)CCOCCOc1cc(C)c(Cl)c(C)c1 | 4 | 8 | 16 | -13
N#Cc1cc2sc3nnc(-c4ccncc4)n3c2cc1C#N | . | 58* | . | .
Nc1ccc2nc(-c3ccc(N)c(Cl)c3)[nH]c2c1 | -10 | -19 | -32 | 46*
CCN(CC)CCNC(=O)CS(=O)Cc1nc(-c2ccccc2Cl)oc1C (configuration not stated) | -5 | 71* | -13 | -9
Cn1c(=O)[nH]c(=O)c2c1ncn2CCN1CCOCC1 | -16 | 7 | -3 | -16
NC(=O)c1c(NC(=O)CN2C(=O)CCC2=O)sc2c1CCCCC2 | -25 | . | 12 | 0
CCC(C)c1ccccc1OCCCCN1CCCC1 (configuration not stated) | . | 64* | . | .
SMILES | HUVEC tox TNFa | E-sel TNF inh | VCAM1 TNFa inh | F-actin modifier
CCN(CC)S(=O)(=O)N1CCC(C(=O)NC2CCCC2)CC1 | -16 | 0 | 3 | 2
CC(C)C(=O)Nc1ccc(C(=O)NNC(=O)NC2CCCCC2)cc1 | 28 | -52 | 36* | 2
CCNC(=O)Nn1c(-c2ccccc2)nc2ccccc2c1=O | 20 | -6 | -15 | 2
CCOc1ccc(/C=C/[N+](=O)[O-])c2ccccc12 | 8 | -3 | 27 | 4
CO/N=C/C(=N\Nc1ccc(C)cc1)C(=O)c1ccc(OC)cc1 | 24 | 6 | 40* | -19
Cc1ccc(Sc2c(C#N)c(-c3ccccc3)nn2C)cc1 | 4 | 9 | 6 | -21
CCOC(=O)c1c(NC(=O)CSc2nnc(C)c(=O)[nH]2)sc(C)c1C | . | 65* | . | .
Cc1ccc(CNC(=O)Cn2ccc3ccccc3c2=O)o1 | 68 | . | -14 | 36*
CC(C)CSC1=NSC2=NC(=O)/C(=C\c3ccccc3)C(=N)N12 | . | -7 | . | .
Cn1c(=O)n(C)c2cc(NS(=O)(=O)c3ccc4c(c3)CCCC4)ccc21 | 14 | 16 | 1 | -10
CCSc1ccc(C(=O)Nc2ccc(Br)cn2)cc1[N+](=O)[O-] | . | -4 | . | .
COc1ccc(NC(=O)C2CCCCN2N)cc1OC (configuration not stated) | -15 | -2 | 14 | 0
CCCSc1nsc(NC(=O)CCC)n1 | . | 25 | . | .
CCOC(=O)Cc1c(C)nc2c(-c3ccccc3)c(C)[nH]n2c1=O | 5 | 0 | -6 | -5
CCOC(=O)c1ccc(CNC(=O)CCC(=O)O)cc1 | -1 | 15 | 10 | 34*
CSc1cc(C)nc(NC(C)=O)n1 | -2 | 8 | -20 | 0
Cc1noc(C)c1C(=O)NCCC1=CCCCC1 | -32 | 64* | -3 | -8
O=C(COC(=O)Cn1cnc2ccccc21)Nc1cc2c(cc1Cl)C(=O)c1ccccc1C2=O | . | 5 | . | .
CC(C)CN(C(=O)COC(=O)Cc1c[nH]c2ccccc12)C1CCS(=O)(=O)C1 (configuration not stated) | -25 | . | -4 | 41
COc1ccc(/C=C2\SC(=NCc3ccccc3)N(Cc3ccccc3)C2=O)cc1OC | 10 | -34 | -5 | -14
Cc1cccnc1Nc1nc(-c2ccccn2)cs1 | 73 | 19 | 94* | -4
O=C(C1CCC1)N1CCc2cc(S(=O)(=O)Nc3ccc4c(c3)OCCO4)ccc21 | 63 | 1 | 83* | -34
C=CCN1C(=O)/C(=C\c2cccs2)C(C(=O)OC)=C1C | 25 | . | 8 | -14
O=C(NCCc1ccc(Cl)cc1)C1CCN(S(=O)(=O)c2cccs2)CC1 | -5 | . | -19 | -8
CC(=O)N1CCC2(CC1)C(C#N)=C(N)Oc1c2sc2nc(C)cc(C)c12 | . | -40 | . | .
SMILES | HUVEC tox TNFa | E-sel TNF inh | VCAM1 TNFa inh | F-actin modifier
O=C(N/N=C/C(Br)=C/c1ccccc1)c1cc(-c2ccco2)[nH]n1 | . | -38 | . | .
COc1ccc(C2CC(O)(C(C)(C)O)NO2)cc1 (configuration not stated) | -5 | 47* | -8 | .
NC(=O)c1cc(N2C(=O)C=CC2=O)ccc1Cl | 0 | 51* | 1 | 2
Nc1nnc(-c2ccncc2)s1 | . | -9 | . | 11
COc1ccc(-n2nnnc2S(=O)(=O)Cc2ccc(C(=O)O)cc2)cc1 | -18 | 18 | 24 | 14
COC(=O)CCC(=O)Nc1nc(-c2ccccc2)cs1 | -7 | 62* | -2 | -10
O=C(Cn1cncn1)NCc1cccc2ccccc12 | 0 | 64* | -5 | .
COC(=O)c1ccc2c(c1)C(=O)N(C1CCCCC1)C2=O | 11 | 17 | 11 | 8
CN(CC(=O)N1CCc2[nH]c3ccc(F)cc3c2C1)CC1OCCO1 | 22 | 3 | 3 | 4
CCC1=Nc2cc(C(=O)NCCCOC)ccc2Sc2ccccc21 | 42 | 33 | 60* | -22
O=C(O)C1C2C=CC(O2)C1C(=O)Nc1ccc(S(=O)(=O)Nc2ccccc2)cc1 (configuration not stated) | -16 | 21 | 14 | 38*
CCN(CC)S(=O)(=O)c1ccc2nc(SC)sc2c1 | -8 | 18 | -22 | -6
